Results taken from the supplement of paper PMC10849652.
About 7,900 targets were measured; listed, in parts, are those with a hit and a random draw of the rest. About 0.6% of all pairs of compound and target were hits.

Columns and labels:
Assay in all cases: log2 fold change, soluble protein after heating vs DMSO (PISA); higher = thermal stabilisation; K562 cells, 10 uM, 30 min; active = over 0.2 and 3.5 SD of the protein, either way, in both replicates (recomputed)
[1] = compound: Cc1ccc(NC(=O)c2ccc(CN3CC[C@H](N(C)C)C3)c(C(F)(F)F)c2)cc1Nc1nccc(-c2cncnc2)n1 [bafetinib]
Procedure, shortened: (§1)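 Thermal stability values are relative to control samples and come from duplicates. They are expressed as log2 fold changes. For measurement, K562 cells (2×10^6 cells/mL) received 10 μM compound for 30 min, and aliquots were heated for 3 min over 48°C-58°C, pooled, and extracted at 4°C in PBS with 0.5% NP-40. Soluble protein, the supernatant after 21,000xg for 90 min, was quantified by TMTpro 16plex LC-MS/MS with equalised channel sums.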

[2] = compound: Cc1cccc(CC(=O)N2CCc3c2ccc(-c2cn(C)c4ncnc(N)c24)c3F)n1
Procedure, shortened: as §1

[3] = compound: Cc1cn(-c2cc(NC(=O)c3ccc(C)c(Nc4nccc(-c5cccnc5)n4)c3)cc(C(F)(F)F)c2)cn1 [nilotinib]
Procedure, shortened: as §1

[4] = compound: Cc1nc(Nc2n[nH]c3c2CN(C(=O)N[C@H](CN(C)C)c2ccccc2)C3(C)C)c2sccc2n1
Procedure, shortened: as §1

[5] = compound: Cc1nc(Nc2ncc(C(=O)Nc3c(C)cccc3Cl)s2)cc(N2CCN(CCO)CC2)n1 [dasatinib]
Procedure, shortened: as §1

[6] = compound: Cc1ncc(-c2ccnc(Nc3ccc(S(C)(=O)=O)cc3)n2)n1C(C)C
Procedure, shortened: as §1

[7] = compound: Cn1cc(-c2ccc3c(c2)CCN3C(=O)Cc2cccc(C(F)(F)F)c2)c2c(N)ncnc21
Procedure, shortened: as §1

[8] = compound: Cn1cc(-c2ccc3nnc(C(F)(F)c4ccc5ncccc5c4)n3n2)cn1
Procedure, shortened: as §1

[9] = compound: Cn1cncc1[C@@](N)(c1ccc(Cl)cc1)c1ccc2c(c1)c(-c1cccc(Cl)c1)cc(=O)n2C [tipifarnib]
Procedure, shortened: as §1

[10] = compound: FC(F)(F)c1ccc(/C=C/c2nc(COc3ccc(CCCCn4ccnn4)cc3)co2)cc1 [mubritinib]
Procedure, shortened: as §1

Measured: log2 fold change

FUCA1 (UniProt P04066)
inactive: [2] -0.001 | [3] -0.011 | [4] -0.01 | [5] -0.009 | [6] -0.014 | [7] -0.054 | [8] 0.011 | [9] -0.001 | [10] -0.008
active: [1] -1.16

HIP1R (UniProt O75146)
UniProt O75146, sequence (O75146 whole entry, looked up): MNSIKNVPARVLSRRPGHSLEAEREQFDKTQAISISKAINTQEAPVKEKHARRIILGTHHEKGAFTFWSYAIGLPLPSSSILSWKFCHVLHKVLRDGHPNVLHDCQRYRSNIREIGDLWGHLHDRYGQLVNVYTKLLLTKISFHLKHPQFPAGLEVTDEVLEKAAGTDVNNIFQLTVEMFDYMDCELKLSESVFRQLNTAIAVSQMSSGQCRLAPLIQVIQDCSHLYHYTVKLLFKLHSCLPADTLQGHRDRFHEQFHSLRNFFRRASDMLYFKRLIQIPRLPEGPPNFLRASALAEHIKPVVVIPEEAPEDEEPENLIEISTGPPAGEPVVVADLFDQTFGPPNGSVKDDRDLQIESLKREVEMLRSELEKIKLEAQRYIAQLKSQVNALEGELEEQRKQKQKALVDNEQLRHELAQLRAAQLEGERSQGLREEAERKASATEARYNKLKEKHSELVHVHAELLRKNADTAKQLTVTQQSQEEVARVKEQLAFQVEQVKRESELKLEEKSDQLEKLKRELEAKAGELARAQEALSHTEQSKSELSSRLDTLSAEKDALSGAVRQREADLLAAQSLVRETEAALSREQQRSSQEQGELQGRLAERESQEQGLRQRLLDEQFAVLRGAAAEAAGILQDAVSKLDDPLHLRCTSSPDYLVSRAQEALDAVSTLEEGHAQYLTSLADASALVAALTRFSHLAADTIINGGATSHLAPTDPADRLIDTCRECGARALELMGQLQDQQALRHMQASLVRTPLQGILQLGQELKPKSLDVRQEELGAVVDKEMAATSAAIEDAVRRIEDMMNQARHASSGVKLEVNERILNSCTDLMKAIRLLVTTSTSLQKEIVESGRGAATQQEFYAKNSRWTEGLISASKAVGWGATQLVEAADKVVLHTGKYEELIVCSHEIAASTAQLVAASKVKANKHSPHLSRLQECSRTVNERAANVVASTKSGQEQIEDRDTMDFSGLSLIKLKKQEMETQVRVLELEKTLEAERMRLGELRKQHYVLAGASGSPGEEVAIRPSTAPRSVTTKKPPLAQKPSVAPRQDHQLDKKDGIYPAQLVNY
inactive: [1] -0.021 | [2] 0.043 | [3] -0.11 | [4] 0.016 | [5] -0.144 | [6] -0.019 | [7] 0.022 | [8] -0.013 | [9] -0.075 | [10] 0.036

FANCI (UniProt Q9NVI1)
inactive: [1] -0.043 | [2] 0.041 | [3] -0.13 | [4] 0.113 | [5] -0.118 | [6] -0.085 | [7] 0.075 | [8] 0.098 | [9] -0.027 | [10] 0.086

HTATIP2 isoform 3 (UniProt Q9BUP3)
UniProt Q9BUP3, sequence (Q9BUP3 whole entry, looked up): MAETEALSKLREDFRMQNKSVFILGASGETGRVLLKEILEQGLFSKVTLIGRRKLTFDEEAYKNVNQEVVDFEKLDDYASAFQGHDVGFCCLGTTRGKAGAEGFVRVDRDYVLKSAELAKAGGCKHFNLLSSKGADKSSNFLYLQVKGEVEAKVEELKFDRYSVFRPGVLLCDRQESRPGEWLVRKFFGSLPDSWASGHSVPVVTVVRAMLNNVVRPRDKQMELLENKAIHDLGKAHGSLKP
inactive: [1] -0.143 | [2] -0.016 | [3] 0.116 | [4] -0.056 | [5] -0.046 | [6] -0.002 | [7] 0.031 | [8] 0.067 | [9] 0.106 | [10] -0.063

FANCD2 isoform 1 (UniProt Q9BXW9)
inactive: [1] -0.06 | [2] -0.014 | [3] -0.145 | [4] 0.15 | [5] -0.167 | [6] -0.119 | [7] 0.126 | [8] 0.1 | [9] -0.024 | [10] 0.052

HOOK3 (UniProt Q86VS8)
inactive: [1] -0.047 | [2] 0.029 | [3] -0.088 | [4] -0.078 | [5] -0.07 | [6] 0.009 | [7] 0.002 | [8] -0.027 | [9] -0.001 | [10] -0.024

HK2 (UniProt P52789)
active: [3] -0.967
inactive: [1] -0.215 | [2] 0.029 | [4] -0.194 | [5] -0.106 | [6] -0.03 | [7] 0.022 | [8] 0.01 | [9] -0.01 | [10] 0.046

GBF1 (UniProt Q92538)
UniProt Q92538, sequence (Q92538 whole entry, looked up): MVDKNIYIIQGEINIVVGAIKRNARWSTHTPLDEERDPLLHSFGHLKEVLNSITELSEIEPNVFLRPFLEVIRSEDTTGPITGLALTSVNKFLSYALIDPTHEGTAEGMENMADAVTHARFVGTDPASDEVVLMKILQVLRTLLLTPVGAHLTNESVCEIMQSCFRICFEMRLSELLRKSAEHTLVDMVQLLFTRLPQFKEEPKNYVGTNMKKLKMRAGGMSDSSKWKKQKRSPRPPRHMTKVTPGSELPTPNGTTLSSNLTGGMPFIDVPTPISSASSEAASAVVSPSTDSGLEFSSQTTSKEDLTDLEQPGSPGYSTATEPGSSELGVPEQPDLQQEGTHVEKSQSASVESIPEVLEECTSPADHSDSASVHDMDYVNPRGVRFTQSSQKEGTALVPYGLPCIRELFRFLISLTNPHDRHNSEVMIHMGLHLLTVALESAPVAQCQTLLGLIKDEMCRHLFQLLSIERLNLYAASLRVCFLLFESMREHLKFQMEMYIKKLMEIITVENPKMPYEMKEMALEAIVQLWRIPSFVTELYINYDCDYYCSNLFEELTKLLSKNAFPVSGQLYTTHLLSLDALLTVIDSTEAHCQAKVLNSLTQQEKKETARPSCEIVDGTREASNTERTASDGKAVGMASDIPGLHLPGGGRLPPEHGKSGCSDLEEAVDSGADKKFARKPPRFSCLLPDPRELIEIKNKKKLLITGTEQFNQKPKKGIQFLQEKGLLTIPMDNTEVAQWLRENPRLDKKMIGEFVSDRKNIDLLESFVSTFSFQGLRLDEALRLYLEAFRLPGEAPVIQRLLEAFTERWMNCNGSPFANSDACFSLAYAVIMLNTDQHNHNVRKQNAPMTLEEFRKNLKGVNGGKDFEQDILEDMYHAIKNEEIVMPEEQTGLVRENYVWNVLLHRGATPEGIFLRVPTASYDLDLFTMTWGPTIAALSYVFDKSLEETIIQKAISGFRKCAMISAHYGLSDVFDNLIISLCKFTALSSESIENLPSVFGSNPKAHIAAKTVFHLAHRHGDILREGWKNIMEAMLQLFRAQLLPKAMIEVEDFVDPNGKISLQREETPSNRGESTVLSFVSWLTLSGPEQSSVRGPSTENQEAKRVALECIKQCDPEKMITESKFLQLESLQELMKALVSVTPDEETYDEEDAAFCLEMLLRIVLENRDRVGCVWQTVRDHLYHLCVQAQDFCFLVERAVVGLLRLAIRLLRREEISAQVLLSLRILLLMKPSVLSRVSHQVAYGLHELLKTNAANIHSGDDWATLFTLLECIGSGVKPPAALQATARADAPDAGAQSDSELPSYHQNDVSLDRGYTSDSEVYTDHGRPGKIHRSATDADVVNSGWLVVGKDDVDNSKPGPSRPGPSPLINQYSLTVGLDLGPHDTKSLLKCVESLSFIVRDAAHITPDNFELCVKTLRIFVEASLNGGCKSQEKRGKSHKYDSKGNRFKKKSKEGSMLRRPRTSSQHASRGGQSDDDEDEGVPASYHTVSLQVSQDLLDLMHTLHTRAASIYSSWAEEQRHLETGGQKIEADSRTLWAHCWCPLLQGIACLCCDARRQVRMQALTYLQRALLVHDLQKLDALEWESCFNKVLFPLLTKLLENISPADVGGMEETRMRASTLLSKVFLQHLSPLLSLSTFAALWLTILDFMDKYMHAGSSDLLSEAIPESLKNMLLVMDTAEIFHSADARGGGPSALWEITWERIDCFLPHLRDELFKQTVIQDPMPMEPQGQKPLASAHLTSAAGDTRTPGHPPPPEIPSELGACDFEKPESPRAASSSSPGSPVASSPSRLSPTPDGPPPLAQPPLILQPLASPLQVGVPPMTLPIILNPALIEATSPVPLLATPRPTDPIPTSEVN
inactive: [1] 0.014 | [2] 0.081 | [3] -0.117 | [4] -0.109 | [5] -0.113 | [6] -0.001 | [7] -0.079 | [8] -0.049 | [9] -0.15 | [10] 0.093

HIP1 (UniProt O00291)
inactive: [1] -0.079 | [2] -0.069 | [3] -0.038 | [4] 0.063 | [5] 0.004 | [6] -0.079 | [7] -0.009 | [8] -0.002 | [9] -0.099 | [10] 0.077

FDPS (UniProt P14324)
inactive: [1] 0.057 | [2] 0.204 | [3] -0.156 | [4] 0.035 | [5] -0.392 | [6] -0.027 | [7] 0.209 | [8] 0.441 | [9] -0.258 | [10] 0.39

HMG20A (UniProt Q9NP66)
inactive: [1] -0.012 | [2] -0.05 | [3] -0.046 | [4] -0.02 | [5] 0.052 | [6] -0.012 | [7] -0.05 | [8] -0.224 | [9] 0.064 | [10] -0.021

HIKESHI (UniProt Q53FT3)
inactive: [1] -0.003 | [2] 0.02 | [3] -0.062 | [4] 0.018 | [5] 0.079 | [6] 0.009 | [7] 0.043 | [8] 0.065 | [9] -0.043 | [10] 0.025

HMGN2 (UniProt P05204)
inactive: [1] -0.013 | [2] -0.189 | [3] -0.025 | [4] 0.022 | [5] 0.053 | [6] 0 | [7] -0.025 | [8] 0.04 | [9] 0.079 | [10] 0.021

HNRNPF (UniProt P52597)
inactive: [1] -0.013 | [2] 0.056 | [3] -0.106 | [4] -0.178 | [5] -0.15 | [6] -0.066 | [7] 0.024 | [8] -0.057 | [9] -0.051 | [10] -0.022

GPD1 (UniProt P21695)
inactive: [1] -0.171 | [2] -0.123 | [3] -0.104 | [4] 0.054 | [5] 0.061 | [6] -0.017 | [7] 0.238 | [8] 0.163 | [9] 0.057 | [10] 0.045

GNL1 (UniProt P36915)
inactive: [1] -0.02 | [2] 0.019 | [3] -0.024 | [4] 0.05 | [5] -0.084 | [6] 0.054 | [7] 0.047 | [8] -0.03 | [9] -0.152 | [10] 0.009

GNS (UniProt P15586)
inactive: [1] -0.156 | [2] -0.002 | [3] 0.003 | [4] 0.037 | [5] 0.006 | [6] -0.033 | [7] 0.008 | [8] -0.028 | [9] 0.02 | [10] -0.004

GNAS (UniProt Q5JWF2)
inactive: [1] 0.129 | [2] -0.001 | [3] 0.103 | [4] -0.02 | [5] 0.064 | [6] 0.005 | [7] 0.029 | [8] 0.031 | [9] 0.005 | [10] -0.035

GALK1 isoform 2 (UniProt P51570)
inactive: [1] 0.061 | [2] 0.062 | [3] -0.018 | [4] -0.001 | [5] -0.043 | [6] -0.015 | [7] 0.055 | [8] -0.084 | [9] -0.136 | [10] 0.01

HRAS (UniProt P01112)
inactive: [1] -0.033 | [2] 0.063 | [3] 0.109 | [4] 0.024 | [5] 0 | [6] 0.003 | [7] 0.041 | [8] -0.007 | [9] 0.006 | [10] 0.033

GLUL (UniProt P15104)
inactive: [1] -0.027 | [2] -0.038 | [3] -0.061 | [4] 0.062 | [5] 0.015 | [6] -0.148 | [7] -0.035 | [8] -0.085 | [9] 0.011 | [10] -0.112

GTF2B (UniProt Q00403)
inactive: [1] -0.005 | [2] 0.139 | [3] -0.134 | [4] -0.13 | [5] -0.247 | [6] 0.006 | [7] 0.031 | [8] 0.102 | [9] -0.082 | [10] 0.007

GLS (UniProt O94925)
inactive: [1] -0.021 | [2] 0.025 | [3] -0.095 | [4] -0.069 | [5] -0.154 | [6] 0.009 | [7] -0.081 | [8] 0.003 | [9] -0.071 | [10] -0.285

FKBP4 (UniProt Q02790)
inactive: [1] -0.014 | [2] 0.017 | [3] -0.05 | [4] -0.011 | [5] -0.114 | [6] 0.024 | [7] 0.033 | [8] -0.002 | [9] -0.092 | [10] 0.012

GPX4 (UniProt P36969)
UniProt P36969, sequence (P36969 whole entry, looked up): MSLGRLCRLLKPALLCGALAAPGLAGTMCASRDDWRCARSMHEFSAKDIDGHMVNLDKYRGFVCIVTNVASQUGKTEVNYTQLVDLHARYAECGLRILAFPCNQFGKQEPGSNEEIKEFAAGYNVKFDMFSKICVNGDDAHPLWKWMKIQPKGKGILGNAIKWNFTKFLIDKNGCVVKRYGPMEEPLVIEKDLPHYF
inactive: [1] 0.003 | [2] 0.023 | [3] 0.036 | [4] -0.031 | [5] 0.015 | [6] 0.019 | [7] 0.05 | [8] 0.003 | [9] -0.046 | [10] 0.033

GUK1 isoform 2 (UniProt Q16774)
UniProt Q16774, sequence (Q16774 whole entry, looked up): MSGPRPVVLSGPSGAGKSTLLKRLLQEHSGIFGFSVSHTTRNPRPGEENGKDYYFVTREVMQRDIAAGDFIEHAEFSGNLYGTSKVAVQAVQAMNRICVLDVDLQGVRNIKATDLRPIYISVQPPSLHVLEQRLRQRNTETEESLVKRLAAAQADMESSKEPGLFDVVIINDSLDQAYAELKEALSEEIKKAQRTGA
inactive: [1] 0.134 | [2] 0.053 | [3] 0.226 | [4] -0.056 | [5] -0.109 | [6] 0.054 | [7] 0.058 | [8] -0.007 | [9] -0.15
active: [10] 0.397

HEXB (UniProt P07686)
UniProt P07686, sequence (P07686 whole entry, looked up): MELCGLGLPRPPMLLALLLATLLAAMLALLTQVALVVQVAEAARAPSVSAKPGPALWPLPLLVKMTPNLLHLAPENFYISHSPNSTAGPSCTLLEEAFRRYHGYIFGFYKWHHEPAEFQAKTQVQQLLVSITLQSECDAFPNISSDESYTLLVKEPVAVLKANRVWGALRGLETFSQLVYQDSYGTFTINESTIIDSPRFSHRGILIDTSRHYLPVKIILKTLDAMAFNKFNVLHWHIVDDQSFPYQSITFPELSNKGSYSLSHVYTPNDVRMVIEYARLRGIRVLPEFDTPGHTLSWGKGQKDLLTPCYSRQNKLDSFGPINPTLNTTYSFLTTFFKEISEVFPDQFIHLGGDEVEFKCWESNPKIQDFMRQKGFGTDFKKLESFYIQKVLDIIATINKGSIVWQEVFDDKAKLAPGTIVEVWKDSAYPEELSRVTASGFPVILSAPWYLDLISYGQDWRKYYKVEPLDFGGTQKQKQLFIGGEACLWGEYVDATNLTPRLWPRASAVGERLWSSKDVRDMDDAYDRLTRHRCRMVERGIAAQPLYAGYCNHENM
inactive: [2] -0.04 | [3] 0.002 | [4] 0.032 | [5] 0.039 | [6] -0.024 | [7] 0.021 | [8] 0.01 | [9] 0.026 | [10] 0.008
active: [1] -0.468

GNG5 (UniProt P63218)
UniProt P63218, sequence (P63218 whole entry, looked up): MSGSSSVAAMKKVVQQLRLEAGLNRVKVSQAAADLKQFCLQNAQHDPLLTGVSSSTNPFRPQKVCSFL
inactive: [1] 0.013 | [2] -0.048 | [3] 0.12 | [4] 0.023 | [5] 0.06 | [6] -0.051 | [7] 0.027 | [8] 0.169 | [9] 0.027 | [10] 0.039

HDAC10 (UniProt Q969S8)
UniProt Q969S8, sequence (Q969S8 whole entry, looked up): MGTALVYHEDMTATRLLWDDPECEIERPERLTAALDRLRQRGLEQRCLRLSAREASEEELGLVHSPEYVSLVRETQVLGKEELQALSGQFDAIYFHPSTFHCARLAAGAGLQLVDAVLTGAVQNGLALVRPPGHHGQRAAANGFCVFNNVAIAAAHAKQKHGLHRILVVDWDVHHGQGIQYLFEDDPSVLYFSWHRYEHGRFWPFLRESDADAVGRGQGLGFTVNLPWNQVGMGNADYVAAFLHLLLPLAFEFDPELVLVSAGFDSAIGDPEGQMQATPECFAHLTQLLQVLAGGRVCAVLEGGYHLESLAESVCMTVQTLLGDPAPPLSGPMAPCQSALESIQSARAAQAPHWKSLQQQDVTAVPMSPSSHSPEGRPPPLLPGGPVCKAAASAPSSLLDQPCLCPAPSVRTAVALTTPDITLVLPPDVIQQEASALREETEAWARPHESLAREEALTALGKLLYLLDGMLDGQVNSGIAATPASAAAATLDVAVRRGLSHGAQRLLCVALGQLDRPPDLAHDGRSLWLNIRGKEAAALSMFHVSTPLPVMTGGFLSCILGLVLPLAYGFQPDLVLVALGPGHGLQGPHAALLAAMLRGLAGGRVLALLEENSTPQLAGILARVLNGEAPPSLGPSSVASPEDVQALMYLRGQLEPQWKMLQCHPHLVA
inactive: [1] -0.255 | [2] -0.073 | [3] -0.118 | [4] -0.075 | [5] -0.027 | [6] -0.08 | [7] 0.071 | [8] 0.001 | [9] 0.046 | [10] 0.116
